± gives the standard deviation of the averaged measurements. Whole data set: some 33,000 sequences, median “E-score (rank enrichment, -0.5 to 0.5)” near -0.0068, cut for the highest 2% near 0.24. This excerpt belongs to a sample that is enriched for the highest values.
System: muMax20 (Max(13-93) K31hArg/K57hArg, M65Nle)
Test: PBM 8-mer E-score (E-score (rank enrichment, -0.5 to 0.5)); higher = stronger preferential binding
Protocol: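 Protein binding microarray (universal PBM chip covering all 10-mers in fixed probe flanks) with chemically synthesized human Max(13-93) bHLH-LZ analogs (not full-length Max) bearing noncanonical residues (hArg, Tha, Aib, Nle at 65) and aromatic Cys staples. Read-out per 8-mer (and its reverse complement): E-score (rank-based enrichment, -0.5 to 0.5) and Z-score of median probe intensity.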

Sequence | PBM 8-mer E-score
ATACAACG | 0.203 ± 0.026
GGAATATA | 0.0712 ± 0.077
ATGGATAA | 0.163 ± 0.05
CTGTGTGA | 0.134 ± 0.012
TCTCCGAA | -0.233 ± 0.047
AAGCGGCG | -0.253 ± 0.0057
ACAATCAC | 0.228 ± 0.053
ACGCTCGC | 0.0344 ± 0.16
GATTATTA | 0.118 ± 0.064
CTTACTAC | 0.197 ± 0.1
CATGTTTC | 0.143 ± 0.045
ATGTTTGA | 0.207 ± 0.051
AAGAGCAC | 0.00129 ± 0.0028
ATTATAAT | 0.201 ± 0.042
AACATACT | 0.0528 ± 0.0084
TCAATAAA | 0.114 ± 0.043
AAGATATA | 0.26 ± 0.041
GCGAACCC | -0.0615 ± 0.025
ACTATTAA | 0.149 ± 0.011
GAAAAAAA | 0.255 ± 0.013
AACAATTC | 0.127 ± 0.014
CCTCCACG | -0.0554 ± 0.048
ACATTTGG | 0.0453 ± 0.092
GCGTGGAC | 0.0607 ± 0.05
CGTATAGA | 0.0652 ± 0.077

Sequence | PBM 8-mer E-score
AATTAGTA | 0.28 ± 0.034
ACGTGGAG | 0.245 ± 0.14
ATTAATCC | 0.154 ± 0.022
AATGACTC | 0.152 ± 0.015
CTAGTTAC | -0.0138 ± 0.072
AAATTGTA | 0.282 ± 0.017
CACGTTTA | 0.0929 ± 0.011
CGTCGGAG | -0.1482 ± 0.0013
ATAGCTGG | -0.243 ± 0.062
ATTTGATA | 0.176 ± 0.046
ATCAACAT | 0.241 ± 0.022
ACACGAAC | 0.122 ± 0.011
CCACGCGG | 0.416 ± 0.005
ACCGGCTG | -0.257 ± 0.018
GTGTTTGA | 0.241 ± 0.042
GTGTGAAA | 0.141 ± 0.027
ATTATATA | 0.242 ± 0.03
AGACGTGC | -0.0738 ± 0.042
ACACGTGA | 0.432 ± 0.055
GTTAGATA | 0.164 ± 0.13
ATAAGGTA | 0.244 ± 0.019
ACTTGATC | -0.00466 ± 0.064
TACGGCTA | -0.0274 ± 0.029
TAAGATTA | 0.129 ± 0.04
AAAAACGG | -0.048 ± 0.14

Sequence | PBM 8-mer E-score
CCGATGGA | -0.246 ± 0.043
CTACCGCC | -0.156 ± 0.014
AGCACTCG | -0.199 ± 0.078
AATGCGAT | 0.019 ± 0.029
GCGAATCA | -0.157 ± 0.067
TATGAGGA | -0.0378 ± 0.11
GAACGGAA | -0.0438 ± 0.095
GAGGTAGA | 0.0124 ± 0.047
GAAAACCC | 0.11 ± 0.0093
ATGTTGTA | 0.284 ± 0.016
AAGGCCGC | -0.00405 ± 0.027
ATGAGACC | -0.0938 ± 0.12
ACGTGATC | 0.286 ± 0.1
CACAAATA | 0.185 ± 0.02
CGAGATCC | -0.163 ± 0.13
CAGATCAA | -0.0923 ± 0.011
ATTATGTG | 0.164 ± 0.049
GTTATAGA | 0.21 ± 0.089
TATGTGAA | 0.299 ± 0.074
ATAAAGAG | 0.181 ± 0.089
TTGTAAAA | 0.24 ± 0.053
AGTATTAA | 0.268 ± 0.03
GGTAATAA | 0.0931 ± 0.008
ATTATACG | 0.0459 ± 0.063
GGCGGGGA | 0.245 ± 0.082

Sequence | PBM 8-mer E-score
AAAGCATG | 0.25 ± 0.063
CTGTGGTA | 0.0865 ± 0.061
CGGTCCAG | -0.279 ± 0.069
ATGACACA | 0.156 ± 0.0051
AGTGTATC | 0.123 ± 0.049
CTGGAAGA | 0.0596 ± 0.037
CAAGCATG | 0.134 ± 0.038
ATGGGCGC | -0.129 ± 0.1
AAATCGAG | 0.0488 ± 0.046
GTTCTTGA | 0.0649 ± 0.045
ACATCATA | 0.249 ± 0.038
AATAGGGA | 0.142 ± 0.022
ACTGGCTA | -0.11 ± 0.0093
ACCAATTC | -0.0667 ± 0.11
ATTAATAG | 0.255 ± 0.09
CATGCACA | 0.317 ± 0.082
CTGCATTA | 0.0657 ± 0.06
AATCTTGC | -0.066 ± 0.042
AAGTATAA | 0.215 ± 0.033
GCTCACCA | -0.15 ± 0.068
CGTTATAC | 0.036 ± 0.026
ACATAGTA | 0.0946 ± 0.04
GATGCTAA | -0.0557 ± 0.067
CCCTTAGC | -0.0766 ± 0.14
ACCTTGTA | 0.238 ± 0.077

Sequence | PBM 8-mer E-score
CCTTAACC | -0.159 ± 0.009
CACATATG | 0.131 ± 0.036
ACACACGT | 0.338 ± 0.01
GTATGTGA | 0.0146 ± 0.021
GCGAAGCA | 0.0453 ± 0.032
ATTGAAAC | 0.154 ± 0.059
ATATTGAC | 0.0428 ± 0.0027
TTAACTAA | 0.184 ± 0.11
GCCCTACA | -0.127 ± 0.021
ATTAATGG | 0.0317 ± 0.074
ATCTCCAT | 0.0165 ± 0.085
ACACATTC | -0.0504 ± 0.14
CATAAATA | 0.318 ± 0.035
ATGGTAAA | 0.13 ± 0.053
ATCAATTG | 0.262 ± 0.073
AAAAGTAA | 0.12 ± 0.033
CACATGGA | 0.238 ± 0.15
ACCCCTCC | 0.155 ± 0.011
ATCAGCGC | -0.0642 ± 0.0034
AAAATACA | 0.159 ± 0.058
ATGCAACA | 0.211 ± 0.041
AGTATAAA | 0.213 ± 0.011
AATTTGAA | 0.149 ± 0.027
CCAACCAG | -0.16 ± 0.022
AACAATAC | 0.319 ± 0.063

Sequence | PBM 8-mer E-score
GACACGAC | 0.0582 ± 0.097
AGCGGCCC | -0.191 ± 0.026
ATGTAACA | 0.244 ± 0.057
AGCTTGGG | -0.0797 ± 0.022
AGTAGTAA | 0.151 ± 0.057
AACGCATA | 0.0704 ± 0.12
ACCCCGTC | -0.138 ± 0.05
ACAAAGCG | 0.0741 ± 0.0089
GAAGAGTC | 0.089 ± 0.11
TACATCAA | 0.11 ± 0.093
GATATACA | 0.0962 ± 0.0042
ATTAAATA | 0.2 ± 0.025
CCATACAG | -0.0198 ± 0.047
AATGCATG | 0.237 ± 0.073
CAATACTA | 0.16 ± 0.062
ACGTATTA | 0.25 ± 0.076
ATCAACAA | 0.101 ± 0.048
ACGTGGCG | 0.165 ± 0.085
CTTTTTCA | 0.0825 ± 0.076
TAAGCATA | 0.11 ± 0.096
ACATGCGT | 0.243 ± 0.13
ATCATAAA | 0.212 ± 0.046
AAGGATAC | -0.00358 ± 0.02
ACCTATAC | 0.0268 ± 0.14
CATAAATC | 0.0804 ± 0.0035

Sequence | PBM 8-mer E-score
ATATTTTA | 0.203 ± 0.0096
CAACAGAG | -0.088 ± 0.056
CTAAAGTA | 0.00517 ± 0.053
ACGTGGAA | 0.195 ± 0.017
GACATGGC | 0.0454 ± 0.031
AACACTCT | -0.00142 ± 0.039
AGAATATA | 0.254 ± 0.039
CGACTGCC | -0.163 ± 0.0073
ATAAAAGG | 0.192 ± 0.058
ATGCCAAA | 0.111 ± 0.027
AATATAAA | 0.324 ± 0.012
CTATAAAC | 0.144 ± 0.0027
ACTATTAC | 0.0842 ± 0.022
TCCGCACA | -0.187 ± 0.04
GTCAATGA | 0.0559 ± 0.0022
CAGTCATA | 0.0326 ± 0.1
ATAATAGA | 0.0729 ± 0.052
AAACATGA | 0.169 ± 0.031
GTACAAAC | 0.116 ± 0.0057
ATCACCTC | 0.0702 ± 0.029
GCAGATGA | 0.0628 ± 0.064
TGGCGGAA | -0.0751 ± 0.029
ATTCACAA | 0.247 ± 0.032
TGCATTAA | 0.277 ± 0.062
